Activity calls are given as the source filed them. Unless noted, no stated cut-off is given here; in the data, active means inhibition above about 36%; inactive means the rest.
Tests used:
[1] = target: Nuclear receptor coactivator 3 (Homo sapiens) (UniProt Q9Y6Q9); assay: NCOA3 GAL4-fusion reporter inhibition – cell-based, luminescence, quadruplicate, confirmation (AID 588792;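 active means mean inhibition over 43.08%, the solvent-only control mean plus 3 SD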;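 further: 0% = DMSO treated cells and 100% = gossypol at 36 µM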); conditions: HEK293 GAL4-SRC3 luciferase reporter, at 3.6 µM, stronger effect = higher value
Sequence of Nuclear receptor coactivator 3 (Homo sapiens) (Q9Y6Q9 whole entry, looked up, the tested form may be a part): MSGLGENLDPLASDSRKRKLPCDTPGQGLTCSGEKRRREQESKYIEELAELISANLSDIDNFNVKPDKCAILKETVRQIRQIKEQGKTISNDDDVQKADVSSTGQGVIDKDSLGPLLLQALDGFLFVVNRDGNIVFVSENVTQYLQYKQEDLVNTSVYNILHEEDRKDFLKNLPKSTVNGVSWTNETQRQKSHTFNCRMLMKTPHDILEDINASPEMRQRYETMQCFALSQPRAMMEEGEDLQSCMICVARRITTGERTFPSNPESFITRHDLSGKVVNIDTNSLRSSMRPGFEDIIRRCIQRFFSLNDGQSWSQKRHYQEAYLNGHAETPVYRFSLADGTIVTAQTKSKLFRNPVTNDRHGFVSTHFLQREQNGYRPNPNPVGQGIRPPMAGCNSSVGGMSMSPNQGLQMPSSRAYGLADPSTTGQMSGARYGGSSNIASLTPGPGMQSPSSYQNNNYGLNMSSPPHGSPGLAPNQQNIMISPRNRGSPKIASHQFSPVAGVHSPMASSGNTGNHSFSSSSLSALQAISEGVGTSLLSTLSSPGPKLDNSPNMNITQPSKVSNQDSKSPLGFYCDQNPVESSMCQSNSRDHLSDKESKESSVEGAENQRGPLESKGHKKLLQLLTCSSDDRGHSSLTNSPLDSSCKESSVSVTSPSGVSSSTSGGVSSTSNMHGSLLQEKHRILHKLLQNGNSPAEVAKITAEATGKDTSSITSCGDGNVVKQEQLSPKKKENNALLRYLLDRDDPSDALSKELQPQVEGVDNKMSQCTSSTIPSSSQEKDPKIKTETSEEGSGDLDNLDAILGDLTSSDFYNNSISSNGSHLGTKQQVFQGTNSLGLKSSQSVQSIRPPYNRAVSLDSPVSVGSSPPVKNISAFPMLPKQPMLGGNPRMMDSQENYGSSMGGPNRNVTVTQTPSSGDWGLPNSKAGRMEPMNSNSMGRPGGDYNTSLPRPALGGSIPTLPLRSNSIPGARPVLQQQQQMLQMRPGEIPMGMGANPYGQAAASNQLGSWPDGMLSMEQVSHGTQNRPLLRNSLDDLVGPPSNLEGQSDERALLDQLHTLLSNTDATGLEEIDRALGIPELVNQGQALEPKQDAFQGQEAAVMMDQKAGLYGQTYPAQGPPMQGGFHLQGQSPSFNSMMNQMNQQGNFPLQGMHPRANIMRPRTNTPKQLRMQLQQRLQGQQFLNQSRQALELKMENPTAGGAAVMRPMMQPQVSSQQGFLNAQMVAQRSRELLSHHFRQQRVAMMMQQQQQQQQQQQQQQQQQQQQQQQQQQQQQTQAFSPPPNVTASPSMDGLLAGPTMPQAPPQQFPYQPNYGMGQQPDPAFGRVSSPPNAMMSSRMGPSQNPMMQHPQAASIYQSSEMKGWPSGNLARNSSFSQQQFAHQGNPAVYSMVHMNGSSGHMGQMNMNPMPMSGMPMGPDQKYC

[2] = test system: transactivating tegument protein VP16 (Human herpesvirus 1), Gal4-VP16 luciferase reporter; assay: repression of VP16-driven luciferase reporter – cell-based, luminescence, high throughput, counter-screen for SRC3 inhibitor project (AID 588794; in the data active means inhibition above about 30%); conditions: mammalian cells, at 3.6 µM, stronger effect = higher value
[3] = target: Nuclear receptor coactivator 1 (Homo sapiens) (UniProt Q15788); assay: NCOA1 GAL4-fusion reporter inhibition – cell-based, luminescence, quadruplicate, confirmation (AID 588820;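 active means mean inhibition above 46.68%, the untreated control wells mean plus 3 SD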;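 further: 0% = DMSO wells and 100% = gossypol 36 µM treated wells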); conditions: HEK293 GAL4-SRC1 luciferase reporter, at 3.6 µM, stronger effect = higher value
[4] = repression of VP16-driven luciferase reporter – cell-based, luminescence, high throughput, counter-screen for SRC1 inhibitor project (AID 588824; in the data active means inhibition above about 25%); conditions: cell-based VP16 transactivation luciferase luminescence; at 3.6 µM; stronger effect = higher value
[5] = StAR promoter reporter inhibitors, counter-screen for LRH-1 inverse agonist project, cell-based, luminescence, high throughput (AID 651611; in the data active means inhibition above about 28%); conditions: StAR promoter luciferase reporter counterscreen, at 3.6 µM, stronger effect = higher value
[6] = target: Nuclear receptor subfamily 5 group A member 2 (Homo sapiens) (UniProt O00482); assay: NR5A2 activity suppression in reporter cells – cell-based, luminescence, confirmation (AID 651613; in the data active means inhibition above about 42%;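 further: HEK293T cells co-transfected with LRH-1 and StAR promoter luciferase reporter; 0% = vehicle wells and 100% = parental cells lacking receptor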); conditions: cell-based LRH-1 luciferase reporter, inverse agonism; at 3.6 µM; stronger effect = higher value
Sequence of Nuclear receptor subfamily 5 group A member 2 (Homo sapiens) (O00482 whole entry, looked up): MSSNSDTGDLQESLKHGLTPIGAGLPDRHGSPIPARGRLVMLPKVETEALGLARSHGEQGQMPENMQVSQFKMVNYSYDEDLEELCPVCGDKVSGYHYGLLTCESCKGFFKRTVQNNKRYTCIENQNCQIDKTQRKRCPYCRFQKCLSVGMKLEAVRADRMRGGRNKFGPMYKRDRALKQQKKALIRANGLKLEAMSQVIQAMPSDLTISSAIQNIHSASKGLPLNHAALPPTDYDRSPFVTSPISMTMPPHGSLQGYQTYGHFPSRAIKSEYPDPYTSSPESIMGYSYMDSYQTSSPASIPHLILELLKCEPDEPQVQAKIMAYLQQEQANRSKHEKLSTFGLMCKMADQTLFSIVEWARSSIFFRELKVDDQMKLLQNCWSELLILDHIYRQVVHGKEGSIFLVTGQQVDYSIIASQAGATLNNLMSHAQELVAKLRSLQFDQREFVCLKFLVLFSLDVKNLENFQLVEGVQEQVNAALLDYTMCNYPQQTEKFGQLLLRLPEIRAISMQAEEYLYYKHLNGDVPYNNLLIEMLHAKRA

[7] = target: Steroidogenic factor 1 (Homo sapiens) (UniProt Q13285); assay: inverse agonism at SF1 nuclear receptor – cell-based, luminescence, high throughput, counter-screen for LRH-1 inverse agonist project (AID 651614; in the data active means inhibition above about 44%;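 further: cells cotransfected with StAR promoter reporter and SF1 expression vector; 0% = vehicle on cells with receptor and 100% = vehicle on cells lacking receptor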); conditions: cell-based SF1 luciferase reporter, at 3.6 µM, stronger effect = higher value
Sequence of Steroidogenic factor 1 (Homo sapiens) (Q13285 whole entry, looked up, the tested form may be a part): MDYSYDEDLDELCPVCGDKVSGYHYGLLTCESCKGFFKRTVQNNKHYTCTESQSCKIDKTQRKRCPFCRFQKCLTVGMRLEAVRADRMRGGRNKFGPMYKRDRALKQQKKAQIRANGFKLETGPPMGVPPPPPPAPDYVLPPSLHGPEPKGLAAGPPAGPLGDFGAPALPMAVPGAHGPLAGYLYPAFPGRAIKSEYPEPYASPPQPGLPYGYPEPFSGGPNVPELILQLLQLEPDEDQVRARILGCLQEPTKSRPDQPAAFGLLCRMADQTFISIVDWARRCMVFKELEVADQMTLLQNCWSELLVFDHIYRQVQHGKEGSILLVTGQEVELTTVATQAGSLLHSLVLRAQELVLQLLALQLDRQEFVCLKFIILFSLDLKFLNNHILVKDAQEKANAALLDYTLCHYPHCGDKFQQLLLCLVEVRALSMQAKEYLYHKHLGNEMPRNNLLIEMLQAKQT

[8] = compounds suppressing VP16-driven luciferase signal – cell-based, luminescence, high throughput, counter-screen for LRH-1 inverse agonist project (AID 651615; in the data active means inhibition above about 33%); conditions: Gal4-VP16 luciferase reporter cells, at 3.6 µM, stronger effect = higher value
[9] = test system: transactivating tegument protein VP16 (Human herpesvirus 1); assay: compounds suppressing VP16-driven luciferase signal – cell-based, luminescence, single concentration, counter-screen for SRC2 inhibitor project (AID 652007); conditions: cell-based VP16 transactivation luciferase reporter, at 8.9 µM, stronger effect = higher value
[10] = target: Nuclear receptor coactivator 2 (Homo sapiens) (UniProt Q15596); assay: inhibition of GAL4-SRC2 driven luciferase expression – cell-based, luminescence, HEK293, triplicate, confirmation (AID 652008;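 active means mean inhibition above 46.5%, the solvent-only control mean plus 3 SD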;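 further: 0% = DMSO-treated cells and 100% = Gossypol at 36 µM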); conditions: HEK293 GAL4-SRC2 luciferase reporter, at 8.9 µM, stronger effect = higher value
Sequence of Nuclear receptor coactivator 2 (Homo sapiens) (Q15596 whole entry, looked up, the tested form may be a part): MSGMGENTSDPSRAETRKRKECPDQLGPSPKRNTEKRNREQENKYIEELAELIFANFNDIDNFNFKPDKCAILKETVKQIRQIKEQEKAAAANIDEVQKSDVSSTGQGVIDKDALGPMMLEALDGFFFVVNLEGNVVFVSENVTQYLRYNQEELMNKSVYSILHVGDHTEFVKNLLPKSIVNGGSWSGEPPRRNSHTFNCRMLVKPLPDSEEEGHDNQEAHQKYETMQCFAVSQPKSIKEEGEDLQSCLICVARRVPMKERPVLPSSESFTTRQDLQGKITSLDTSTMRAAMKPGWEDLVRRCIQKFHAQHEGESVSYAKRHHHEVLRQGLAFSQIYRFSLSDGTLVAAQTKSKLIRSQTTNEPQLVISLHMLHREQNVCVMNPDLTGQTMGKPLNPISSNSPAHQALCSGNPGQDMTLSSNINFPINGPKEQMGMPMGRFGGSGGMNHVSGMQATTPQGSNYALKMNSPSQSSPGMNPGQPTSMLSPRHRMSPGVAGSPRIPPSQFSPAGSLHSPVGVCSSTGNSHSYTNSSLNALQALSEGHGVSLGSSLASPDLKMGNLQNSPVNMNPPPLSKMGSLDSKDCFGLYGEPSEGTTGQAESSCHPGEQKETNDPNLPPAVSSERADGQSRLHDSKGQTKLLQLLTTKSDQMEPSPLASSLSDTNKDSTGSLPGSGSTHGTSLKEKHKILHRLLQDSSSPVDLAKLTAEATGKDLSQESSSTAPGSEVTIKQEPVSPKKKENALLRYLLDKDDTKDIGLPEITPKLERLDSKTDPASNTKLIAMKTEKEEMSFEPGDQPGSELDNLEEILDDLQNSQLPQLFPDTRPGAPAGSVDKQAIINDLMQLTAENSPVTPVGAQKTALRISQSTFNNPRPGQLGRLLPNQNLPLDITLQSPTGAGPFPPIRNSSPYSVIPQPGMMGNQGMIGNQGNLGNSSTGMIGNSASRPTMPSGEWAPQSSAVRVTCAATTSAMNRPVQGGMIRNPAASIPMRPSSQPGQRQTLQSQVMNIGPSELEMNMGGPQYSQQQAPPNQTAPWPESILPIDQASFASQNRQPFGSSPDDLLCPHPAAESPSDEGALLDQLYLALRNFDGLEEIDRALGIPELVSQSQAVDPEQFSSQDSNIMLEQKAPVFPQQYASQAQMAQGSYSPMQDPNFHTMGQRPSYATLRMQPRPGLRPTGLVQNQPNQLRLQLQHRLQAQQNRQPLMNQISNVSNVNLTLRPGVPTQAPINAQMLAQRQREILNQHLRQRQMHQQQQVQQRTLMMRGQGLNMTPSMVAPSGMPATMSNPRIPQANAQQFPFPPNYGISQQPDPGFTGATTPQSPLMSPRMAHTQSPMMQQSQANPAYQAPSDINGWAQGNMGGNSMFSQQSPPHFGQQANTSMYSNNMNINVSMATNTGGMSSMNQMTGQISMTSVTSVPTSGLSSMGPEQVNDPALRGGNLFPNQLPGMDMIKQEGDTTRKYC

Measured: inhibition

COc1cc(C(=O)/C=C/c2cccnc2)c([N+](=O)[O-])cc1OC
inactive: [1] 33.2% | [3] 29.4% | [9] 18.2% | [10] 45.8%
active: [2] 45.3% | [4] 48.8% | [5] 59.3% | [6] 59.1% | [7] 56.7% | [8] 68.5%

Nc1nc(F)nc2c1ncn2[C@@H]1O[C@H](CO)[C@@H](O)[C@H]1O
active: [1] 98% | [2] 93.4% | [3] 82.7% | [4] 94.4% | [5] 94.5% | [6] 108% | [7] 96.2% | [8] 98.7% | [9] 76.6% | [10] 77.6%

CCCN(CCC)C1=CC(=[N+]2CCCC2)CC(C)(C)C1
active: [2] 56.8% | [4] 55.3% | [5] 38.3% | [6] 106% | [7] 78.8% | [8] 86.6%
inactive: [1] 25.5% | [3] 36.1% | [9] 29% | [10] 18.8%

Cc1ccc(C(=O)O/N=C(\N)c2ccccn2)c(Cl)c1
inactive: [1] 28.7% | [2] 11.1% | [3] -47.4% | [4] -23.7% | [5] -22.8% | [6] -86.9% | [7] 4.43% | [8] -54.1%
active: [9] 50.6% | [10] 70.8%

Cc1cc(C(=O)CSc2nc3ccccc3[nH]2)c(C)n1CC1CCCO1 (stereo not given)
active: [2] 30.5% | [8] 32.9% | [10] 50.9%
inactive: [1] 5.02% | [3] -86.8% | [4] -6.65% | [5] -34.6% | [6] -80.8% | [7] -1.87% | [9] 31.5%

O=C(NCCc1ccccc1)c1ccc2c(c1)OCCO2
active: [5] 29.6% | [9] 44.1% | [10] 77.7%
inactive: [1] 41.6% | [2] 11.9% | [3] -81.6% | [4] 0.41% | [6] -10.6% | [7] 42% | [8] 7.34%

Nc1cc2ccncc2c2ccccc12
active: [1] 72% | [2] 51.6% | [3] 68.9% | [4] 47.8% | [6] 75.6% | [7] 63.2% | [8] 72.3%
inactive: [5] 8.54% | [9] 22.2% | [10] 43.4%

CCCN(CC)c1ncnc2[nH]ncc12
active: [1] 72.3% | [2] 52.6% | [3] 71.4% | [4] 50.1% | [6] 45% | [8] 69.2%
inactive: [5] 25.9% | [7] 37.1% | [9] -9.97% | [10] 43.2%

CSC1SCC2C(=O)N(C)C(C(C)C)C(=O)OCC(NC(=O)c3cnc4ccccc4n3)C(=O)NC(C)C(=O)N(C)C1C(=O)N(C)C(C(C)C)C(=O)OCC(NC(=O)c1cnc3ccccc3n1)C(=O)NC(C)C(=O)N2C (stereo not given)
active: [1] 96.8% | [2] 96.7% | [3] 85.7% | [4] 96.8% | [5] 86.5% | [6] 107% | [7] 97.1% | [8] 97.3% | [9] 62.2% | [10] 51.1%

CC(C)(C)c1ccc(C(=O)Nc2sc3c(c2C(=O)O)CCC3)cc1
active: [1] 48.4% | [2] 73% | [4] 73.4% | [5] 77.2% | [6] 95.7% | [7] 90.7% | [8] 77.3%
inactive: [3] 42.3% | [9] 8.37% | [10] 10.1%

COc1ccc(-c2nsc3c(N4CCCCC4C)ncnc23)cc1 (stereo not given)
active: [1] 84.2% | [2] 80.4% | [3] 70.2% | [4] 68.4% | [5] 80.2% | [6] 59.2% | [7] 80.9% | [8] 67% | [9] 83.1% | [10] 93.3%

O=C(OC(c1ccccc1)c1nccc2ccccc12)c1ccccc1 (stereo not given)
inactive: [3] 26.3% | [4] 21.7% | [6] -16.8% | [8] -4.96% | [9] 30.1%
active: [1] 57.4% | [2] 42.8% | [5] 43.4% | [7] 45.4% | [10] 67.6%

CC(C)(C)OC(=O)NCCCCCc1cn([C@@H](CO)C(=O)NCCCCCCCCCCC(=O)N2CCN(C(=O)OC(C)(C)C)CC2)nn1
active: [2] 66.8% | [4] 71.4% | [5] 59.5% | [6] 69.4% | [7] 69.9% | [8] 80.6% | [9] 55% | [10] 48.7%
inactive: [1] 23.4% | [3] 0.34%

Clc1ccc(-n2ncc3c(NCCN4CCOCC4)ncnc32)cc1
active: [5] 28.4% | [9] 36.7% | [10] 58.9%
inactive: [1] 37.8% | [2] -3.35% | [3] 3.19% | [4] -21.6% | [6] -30.3% | [7] 33.4% | [8] -23.4%

O=C(CC1CS(=O)(=O)CC1CC(=O)Nc1ccc2c(c1)OCCO2)Nc1ccc2c(c1)OCCO2 (stereo not given)
inactive: [1] 37.1% | [2] -5.19% | [3] -14.1% | [4] -21.8% | [5] -26.2% | [6] -91.7% | [7] -43.4% | [8] -53.8%
active: [9] 46.5% | [10] 57%

S=C(NCCCCN(Cc1ccc(Cl)cc1)c1ccc(Br)cn1)NCCCc1cnc[nH]1
inactive: [9] 23.1%
active: [1] 93.1% | [2] 72.5% | [3] 76.5% | [4] 60.9% | [5] 90.1% | [6] 103% | [7] 96.7% | [8] 86.5% | [10] 54.5%

Cc1nn(-c2nc3ccccc3[nH]2)c(=O)c2ccccc12
active: [1] 72.3% | [2] 65% | [3] 47.4% | [4] 68.3% | [5] 69.2% | [6] 63.9% | [7] 78.8% | [8] 59.3% | [9] 82.9% | [10] 89.3%

CCOc1c(Br)cc(CNc2ccc3c(c2)OCCO3)cc1OC
inactive: [1] 14.5% | [2] 8.55% | [3] -25.8% | [4] 9.33% | [5] 3.55% | [6] 3.36% | [7] 19.9% | [8] 26.2% | [9] -28.8% | [10] 21.9%

C=C(C(=O)c1ccccc1)C(NC(C)(C)C)c1ccccc1 (stereo not given)
active: [1] 45% | [2] 90.4% | [4] 90.2% | [5] 58.5% | [6] 93.7% | [7] 87.4% | [8] 92.9% | [9] 78.7%
inactive: [3] -116% | [10] 44.6%

CCN1/C(=C/c2sc(-c3ccccc3C)c[n+]2C)Sc2ccccc21
active: [1] 76.8% | [2] 86% | [3] 61.9% | [4] 82.8% | [5] 74.7% | [6] 105% | [7] 94.7% | [8] 89.2% | [9] 44.1%
inactive: [10] 34.1%

CN(c1ncnc(N)c1[N+](=O)[O-])C1CCCCC1
inactive: [9] 28.4%
active: [1] 82.5% | [2] 59.7% | [3] 69.9% | [4] 55.3% | [5] 32.3% | [6] 56.7% | [7] 44.1% | [8] 72.2% | [10] 59.8%

COc1ccc2cc3c(N)nn(C(=O)c4ccccc4Cl)c3nc2c1
active: [1] 74.4% | [2] 64.5% | [3] 60.9% | [4] 62.6% | [5] 47.3% | [6] 75.6% | [7] 59.1% | [8] 81.6% | [10] 50%
inactive: [9] -12.1%

CC1=C(C(=O)OCc2ccc3c(c2)OCO3)C(c2ccc(F)cc2)NC(=O)N1 (stereo not given)
active: [1] 77.2% | [2] 66.2% | [3] 70.7% | [4] 67.6% | [5] 49.1% | [6] 71.3% | [7] 62.8% | [8] 85.2% | [10] 58.7%
inactive: [9] 16.1%

Cc1cc(C(=O)COC(=O)c2ccccc2O)c(C)n1CC1CCCO1 (stereo not given)
active: [1] 88.8% | [2] 85.1% | [3] 81.2% | [4] 76.8% | [5] 73.5% | [6] 64.9% | [7] 76.7% | [8] 75.2% | [9] 86.7% | [10] 96.3%

CC(C)Nc1ncnc2ccc(Br)cc12
inactive: [5] 17.8% | [9] 20.2%
active: [1] 74.3% | [2] 72.7% | [3] 65.3% | [4] 58.9% | [6] 61.1% | [7] 58.4% | [8] 71% | [10] 65.7%

CN=c1scc(-c2ccccc2F)n1/N=C/c1ccc[nH]1
active: [1] 89% | [2] 86.5% | [3] 71.6% | [4] 75.6% | [5] 87.2% | [6] 70.1% | [7] 85.6% | [8] 78.1% | [9] 87.7% | [10] 96.1%

O=C(/C=C/Nc1ccccc1Br)c1ccccn1
inactive: [3] 10.4%
active: [1] 48.5% | [2] 32.8% | [4] 33.1% | [5] 58.2% | [6] 42.5% | [7] 62.7% | [8] 36.1% | [9] 64.9% | [10] 82.7%

Cc1c(C)c2ccc(OCC(=O)Nc3ccccn3)c(C)c2oc1=O
active: [1] 78.5% | [2] 72.3% | [3] 50.1% | [4] 59.6% | [5] 67.5% | [6] 68.8% | [7] 76.4% | [8] 69.7% | [9] 81.3% | [10] 90.3%

O=C(Nc1nc2ccccc2[nH]1)c1ccccc1F
inactive: [1] 27.6% | [2] 19.6% | [3] -26.7% | [4] 11.2% | [5] -0.87% | [6] -32.3% | [7] 13.5% | [8] -10.4%
active: [9] 43.9% | [10] 67.2%
